Screening data: PubChem BioAssay, National Center for Advancing Translational Sciences (NCATS)
GALK inh = galactokinase (human) inhibition. Purified GALK, Kinase-Glo residual ATP luminescence. AID 1868. P51570. hit rate 0.007% among 270,000. Potency, µM (highest dose often 57.5 µM), inactives show at the highest dose activity change, negative = inhibition, most hits filed as inhibitors; note: % is set by controls: 0 for no effect and ±100 for the full control effect
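5 nM enzyme, 35 uM ATP, 100 uM galactose, 20 mM HEPES pH8.0, 5 mM MgCl2; 1 h RT; residual ATP by Kinase-Glo Plus luminescence, qHTS format.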
Nrf2 block = blocks Nrf2 signaling. hit rate 2.1% among 360,000. AID 504444. A549 ARE-Fluc reporter, luciferase luminescence, 18-24 h. Potency, µM (highest dose often 46 µM), for the others: at the highest dose activity change, negative = inhibition, usual class: inhibitors; note: % is set by controls: 0 for no effect and ±100 for the full control effect; nearly all actives have a fitted effect of over 60% in size
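Reporter: ARE-Fluc in A549. Exposure: 18-24 h, 37 °C, 5% CO2, 5% FBS OPTI-MEM. Readouts: fluorescent cytotoxicity (CellTiter-Fluor), then luminescent Nrf2 signal after BugLite.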
Nrf2 activator = Nrf2 pathway activation; AID 624171; Potency, µM (titrated, usually from 46.1 µM), inactives show at the highest dose activation, hits mostly activators; AREc32 ARE-luciferase reporter (MCF7-derived line), luminescence, 24 h; hit rate 0.31% among 410,000; note: % of control where 0% means no effect; nearly all actives have a fitted effect of over 65% in size
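ARE-driven firefly luciferase activity in AREc32 cells measured after a 24 hr compound exposure at 37 deg C, using Steady-Glo reagent and a 30 min room-temperature hold.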
A549 tox = A549 cytotoxicity, counter-screen for Nrf2 inhibitors | A549 ARE-Fluc cells, CellTiter-Fluor viability, 18-24 h | Potency, µM (titrated, usually from 46 µM), inactives show at the highest dose activity change, negative = cytotoxicity, hits mostly inhibitors | hit rate 0.16% among 390,000; note: % is set by controls: 0 for no effect and ±100 for the full control effect
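A549 ARE_Fluc cells in 5% FBS OPTI-MEM were exposed to compounds in concentration-response for 18-24 h at 37 deg C. Viability was read by CellTiter-Fluor fluorescence (Ex 405/Em 525) after 30 min, before the luciferase read.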
TrxR1 substrate = is turned over as a substrate by rat TrxR1 | AID 588456 | purified TrxR1 substrate turnover, NADPH consumption readout | O89049 | Potency, µM (highest dose often 114 µM), without a hit: top-dose activity change, negative = substrate turnover | hit rate 0.01% among 390,000; note: % is set by controls: 0 for no effect and ±100 for the full control effect; nearly all actives have a fitted effect of over 50% in size
Target sequence (O89049 whole entry, looked up): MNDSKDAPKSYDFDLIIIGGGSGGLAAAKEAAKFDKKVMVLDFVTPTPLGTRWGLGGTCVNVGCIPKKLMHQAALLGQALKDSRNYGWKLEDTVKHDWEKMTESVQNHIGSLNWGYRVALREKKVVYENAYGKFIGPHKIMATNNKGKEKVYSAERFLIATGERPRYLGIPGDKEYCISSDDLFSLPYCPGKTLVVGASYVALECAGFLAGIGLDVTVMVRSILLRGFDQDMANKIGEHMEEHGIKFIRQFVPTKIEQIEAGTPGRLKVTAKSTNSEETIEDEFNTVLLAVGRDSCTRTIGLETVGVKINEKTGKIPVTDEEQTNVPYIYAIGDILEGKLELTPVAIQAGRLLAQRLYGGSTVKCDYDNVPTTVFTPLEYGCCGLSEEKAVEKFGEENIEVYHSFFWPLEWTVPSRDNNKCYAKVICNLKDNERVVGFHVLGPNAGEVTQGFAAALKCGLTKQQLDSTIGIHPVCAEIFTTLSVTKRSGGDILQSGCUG
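Rat TrxR1, dispensed at 90 nM, was prereduced with 400 uM NADPH (final) for 5 min at ~22 deg C, then incubated with compound 15 min before 400 uM selenite. A first-read NADPH fluorescence drop versus no-compound background flagged substrates.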
rTrxR1 inhibitor = inhibitors of rat thioredoxin reductase 1. O89049. recombinant rTrxR1, NADPH fluorescence consumption, selenite substrate. Potency, µM (titrated, usually from 114 µM), without a hit: at the highest dose activity change, negative = inhibition, actives largely listed as inhibitors. hit rate 1% among 390,000. AID 588453; note: % is set by controls: 0 for no effect and ±100 for the full control effect; nearly all actives have a fitted effect of over 65% in size
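Rat TrxR1 (90 nM in the dispensed reagent) was pre-reduced with 400 uM NADPH for 5 min at room temperature, then incubated with compound for 15 min. After 400 uM selenite was added, NADPH fluorescence (Ex 340/Em 450 nm) was followed for 8 min.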
* marks the source's active call; other numbers are inactive results; [ ] = another dose, or the depositor's remark. Sampled rows, rich in hits. Any-hit rate of the full collection: about 3%. Calls come from the whole dose curve; as a rule, active = well fitted curve in the direction sought with a large enough effect; inconclusive = small, poorly fitted or top-dose-only effect, or another doubt; inactive = no such curve, though single readings can be large; an effect the other way counts as inactive or inconclusive. Potency is the fitted concentration of half-maximal effect.

What do the screens show for `CCCCOc1ccc(CNC(=O)c2cnc3sc(N4CCC(C)CC4)nn3c2=O)cc1`?
Nrf2 block: inconclusive; Nrf2 activator: 9%; A549 tox: 11%; TrxR1 substrate: -11%[57.1 µM]; rTrxR1 inhibitor: -22%[57.1 µM]

Results for Cc1ccc(NC(=O)c2ccc(CN3CCc4ccccc4C3)cc2)cc1 ?
GALK inh: -2%; Nrf2 block: inconclusive; Nrf2 activator: 5%; A549 tox: -14%; TrxR1 substrate: 4%; rTrxR1 inhibitor: inconclusive

Results for Cc1ccc2c(c1C)NC(C(=O)O)C1CC=CC21 (centres undefined) ?
GALK inh: 2%; Nrf2 block: -15%; Nrf2 activator: 2%; A549 tox: -18%; TrxR1 substrate: 13%; rTrxR1 inhibitor: 2.5µM*

How did CC(C)(C)NS(=O)(=O)c1ccc(NC(=O)C(Sc2ccccc2)c2ccccc2)cc1 (centres undefined) do in these assays?
GALK inh: -1%; Nrf2 block: 9.2µM*; Nrf2 activator: 0%; A549 tox: inconclusive; TrxR1 substrate: -9%; rTrxR1 inhibitor: -3%

Results for COc1cc2c(cc1OC)C(c1oc(-c3ccc(-c4cc(Cl)ccc4Cl)o3)cc1C)=NCC2 ?
TrxR1 substrate: 1%; rTrxR1 inhibitor: 9%

What do the screens show for `CCCCOC(=O)c1ccc(NC(=O)CSc2nc3c(c(=O)[nH]2)CCCC3)cc1`?
Nrf2 block: -22%; Nrf2 activator: -1%; A549 tox: -1%; TrxR1 substrate: 6%; rTrxR1 inhibitor: 19%

Results for O=C(Nc1cccc2cccnc12)OC(Cl)(Cl)Cl ?
Nrf2 block: inconclusive; A549 tox: -1%; TrxR1 substrate: 1%; rTrxR1 inhibitor: -21%

Results for COc1ccc(N2CC(C(=O)Nc3ccc(S(=O)(=O)N4CCCCC4)cc3)CC2=O)cc1 (centres undefined) ?
GALK inh: 3%; Nrf2 block: 21µM*; Nrf2 activator: 0%; A549 tox: -1%; TrxR1 substrate: -10%; rTrxR1 inhibitor: -5%

How did CC1CCN(c2nn3c(=O)c(C(=O)NCCCOC(C)C)cnc3s2)CC1 do in these assays?
Nrf2 block: inconclusive; Nrf2 activator: 7%; A549 tox: 11%; TrxR1 substrate: 135%[57.1 µM]; rTrxR1 inhibitor: 18%[57.1 µM]

How did CN(C)S(=O)(=O)c1cccc(NC(=O)c2ccc(N3CCCC3=O)cc2)c1 do in these assays?
Nrf2 block: -18%; Nrf2 activator: -1%; A549 tox: 1%; TrxR1 substrate: -8%; rTrxR1 inhibitor: 1%

What do the screens show for `NC(=O)c1ccsc1NC(=O)CCS(=O)(=O)c1ccc(Cl)cc1`?
Nrf2 block: -24%; Nrf2 activator: inconclusive; A549 tox: -4%; TrxR1 substrate: 8%[57.1 µM]; rTrxR1 inhibitor: 18µM*

What do the screens show for `O=S(=O)(c1ccccc1)c1nc(-c2ccco2)oc1SCc1ccc(F)cc1`?
Nrf2 block: -21%[9.27 µM]; Nrf2 activator: -1%; A549 tox: -17%; TrxR1 substrate: -7%; rTrxR1 inhibitor: 6%

How did CC(C)CN(CCNC(=O)c1cc(-c2cccs2)nc2ccccc12)CC(C)C do in these assays?
Nrf2 block: 5%[9.27 µM]; Nrf2 activator: 0%; A549 tox: 2%; TrxR1 substrate: 63%; rTrxR1 inhibitor: 7%

How did CCOCCCNC(=O)c1[nH]c2cc(C)ccc2c1Sc1ccc(Cl)cc1 do in these assays?
Nrf2 block: 4%; Nrf2 activator: 4%; A549 tox: 1%; TrxR1 substrate: 2%; rTrxR1 inhibitor: 18%

What do the screens show for `S=C(NCc1ccccc1)N1CCN(c2cccc(Cl)c2)CC1`?
GALK inh: -1%; Nrf2 block: inconclusive; Nrf2 activator: 0%; A549 tox: 3%; TrxR1 substrate: 3%[57.1 µM]; rTrxR1 inhibitor: 22%[57.1 µM]

What do the screens show for `O=C(NCCc1c[nH]c2ccccc12)C(=O)NCC1OCCN1S(=O)(=O)c1ccc(Cl)cc1` (centres undefined)?
Nrf2 block: 23µM*; Nrf2 activator: -1%; A549 tox: -12%; TrxR1 substrate: 6%[57.1 µM]; rTrxR1 inhibitor: 15%[57.1 µM]

How did O=C(/C=C/c1ccco1)Nc1ccccc1C(=O)O do in these assays?
GALK inh: 5%; Nrf2 block: inconclusive; Nrf2 activator: 4%; A549 tox: -7%; TrxR1 substrate: -7%[57.1 µM]; rTrxR1 inhibitor: 14µM*

Results for CCOC(=O)C1=C(CN2CCN(c3ccc(OC)cc3)CC2)NC(=O)NC1c1ccc(Cl)cc1 (centres undefined) ?
Nrf2 block: inconclusive; Nrf2 activator: 0%; A549 tox: -24%; TrxR1 substrate: -4%; rTrxR1 inhibitor: 35%

What do the screens show for `Nc1nc(Sc2ccc([N+](=O)[O-])c3nonc23)c2[nH]cnc2n1`?
Nrf2 block: inconclusive; Nrf2 activator: inconclusive; A549 tox: inconclusive; TrxR1 substrate: -32%; rTrxR1 inhibitor: 1.3µM*

How did O=S(=O)(c1cccc(C(F)(F)F)c1)N1CCC(Oc2ccc(-n3cnnn3)cc2)CC1 do in these assays?
Nrf2 block: 18µM*; Nrf2 activator: 0%; A549 tox: inconclusive; TrxR1 substrate: -2%; rTrxR1 inhibitor: 16%

What do the screens show for `O=C1/C(=C/N(C(=O)c2ccco2)c2ccc(Br)cc2)Sc2ccccc21`?
GALK inh: 3%; Nrf2 block: inconclusive; Nrf2 activator: 10%; A549 tox: -16%; TrxR1 substrate: -4%; rTrxR1 inhibitor: 14µM*

What do the screens show for `Cc1ccc(CSC(Nc2ccc(F)cc2)=C(C#N)C#N)cc1`?
GALK inh: -1%; Nrf2 block: 21µM*; Nrf2 activator: 26%; A549 tox: inconclusive; TrxR1 substrate: -7%; rTrxR1 inhibitor: -4%

How did CCOC(=O)Cc1csc(NC(=O)c2cc3c(s2)CCCC3)n1 do in these assays?
GALK inh: 5%; Nrf2 activator: 3%; A549 tox: -1%; TrxR1 substrate: -12%; rTrxR1 inhibitor: -14%

Results for O=C1CCCCCN1C(=O)c1ccccc1 ?
Nrf2 block: -3%; Nrf2 activator: -1%; A549 tox: -2%; TrxR1 substrate: 2%; rTrxR1 inhibitor: 20%[57.1 µM]

Results for Cc1csc2ncnc(NNC(=O)c3ccc(Cl)cc3)c12 ?
Nrf2 block: 21µM*; Nrf2 activator: 0%; A549 tox: -17%; TrxR1 substrate: -3%[57.1 µM]; rTrxR1 inhibitor: 17%[11.4 µM]

Results for O=C(NCCC1CCCCN1S(=O)(=O)c1ccc(Cl)cc1)C(=O)NCc1ccncc1 (centres undefined) ?
Nrf2 block: 21µM*; Nrf2 activator: 0%; A549 tox: 2%; TrxR1 substrate: -3%[57.1 µM]; rTrxR1 inhibitor: 19%[57.1 µM]
